The values that follow come from PubChem BioAssay.

The target of test [1] is Albumin (Bos taurus) (UniProt P02769). In words: bovine serum albumin binders on microarray, profiling panel, artefact control for SMM control protein annotation, biochemical, small-molecule microarray, Alexa647 label, 635/667 nm fluorescence (AID 1118).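 Note: score merges 667 nm emission intensity and signal-to-noise per printed compound spot.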 The note with it: BSA-A647 binding, fluorescence 635 nm, higher = more signal.
Test [2] is described as follows: small-molecule microarray binders of probe aXIP, primary screen, biochemical, NeuroSMM set, 635/667 nm fluorescence (AID 1119).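 Note: probe is the protein aXip251-270 applied at 1 µg/mL to compound-printed slides; binding of probe to printed compounds measured as 667 nm fluorescence plus signal to noise.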 The note with it: higher = more signal, called active from +8 up or from −8 down.
Test [3] is described as follows: small-molecule binders of probe aNOTCH3, primary screen, biochemical, small-molecule microarray, 635/667 nm fluorescence (AID 1120).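 Note: probe is a biotin-tagged antibody raised against NOTCH3 rather than NOTCH3 protein; score merges spot fluorescence near 667 nm with spot signal to noise.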 The note with it: higher = more signal.
Test [4] can be described thus: small-molecule binders of probe aNOTCH2, primary screen, biochemical, small-molecule microarray, 635/667 nm fluorescence (AID 1121).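 Note: score merges feature fluorescence read at 667 nm with its signal to noise.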 To be noted: higher = more signal.
For test [5], the target named is Carbonic anhydrase 2 (Homo sapiens) (UniProt P00918). In words: CAII small-molecule binders, profiling panel, biochemical, small-molecule microarray, Alexa647-labelled CAII (AID 1122). The note with it: CAII-A647 binding fluorescence, higher = more signal.
A short description of test [6]: COS7 lysate on small-molecule microarray, probe aHis, 635 nm (AID 1123).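 Note: z-score combines 667nm fluorescence intensity with signal-to-noise per printed compound spot.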 To be noted: COS7 cell lysate, fluorescence, higher = more signal.
A short description of test [7]: compound binding in COS7 lysate, probe aLAP1, primary screen, cell lysate, small-molecule microarray (AID 1124).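 Note: lysate comes from COS7 cells expressing LAP1 and is applied at 0.3 µg/mL; score merges spot fluorescence near 667 nm with signal-to-noise over triplicate slides.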 The note with it: probe aLAP1, fluorescence, higher = more signal.
The test system of test [8] is Sam68 (KHDRBS1). In words: Sam68 small-molecule binders, primary screen, biochemical, small-molecule microarray, 635 nm fluorescence (AID 1125).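 Note: score merges 667 nm channel intensity with signal to noise over triplicate slides.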 To be noted: small-molecule microarray binding, higher = more signal.
The subject of test [9] is Chordin-like protein 2 (CHRDL2). As to the kind of experiment: CHRDL2 small-molecule binders, primary screen, biochemical, small-molecule microarray, 635 nm fluorescence (AID 1126).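 Note: printed compound slides probed with Chrdl2 protein at 4 µg/mL for 1 h at 4 C; score merges 667 nm emission intensity with signal to noise over three replicate slides.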 The note with it: small-molecule microarray binding, fluorescence 635 nm; higher = more signal.
Test [10] concerns the target Concanavalin-A (Canavalia ensiformis) (UniProt P02866). In words: ConA small-molecule binders, primary screen, artefact control for SMM control protein annotation, biochemical, small-molecule microarray, Alexa647 label, 635 nm (AID 1127).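 Note: z combines 667 nm emission intensity with signal-to-noise across three replicate slides.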 To be noted: ConA-A647 binding fluorescence, higher = more signal.
The nature of test [11]: anti-His antibody binders, primary screen, artefact control for SMM control protein annotation, biochemical, small-molecule microarray, 635 nm fluorescence (AID 1128).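 Note: score merges feature fluorescence with signal-to-noise for each printed compound spot.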 To be noted: anti-His Alexa647 antibody binding, higher = more signal.
The subject of test [12] is Human papillomavirus type 1a E7 protein (residues 1-88). As to the kind of experiment: HPV1a E7 small-molecule binders, primary screen, biochemical, small-molecule microarray, residues 1-88, 635 nm (AID 1129). The note with it: small-molecule microarray binding, fluorescence 635 nm; higher = more signal.
Test [13] has as its target Focal adhesion kinase 1 (Homo sapiens) (UniProt Q05397). As to the kind of experiment: small-molecule microarray binders of FAK, primary screen, biochemical, 635/667 nm fluorescence, BSA, DTT (AID 1130).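 Note: composite of spot emission at 667 nm and signal to noise over triplicate slides.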 The note with it: PTK2 binding, 635 nm fluorescence, higher = more signal.
Test [14] relates to Fibrinogen (Alexa647-labelled). In words: fibrinogen binders on compound microarrays, profiling panel, artefact control for SMM control-protein annotation, biochemical, small-molecule microarray, 635/667 nm fluorescence (AID 1131).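 Note: z-score merges 667 nm fluorescence with per-spot signal-to-noise over triplicate slides.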 To be noted: fibrinogen-A647 binding fluorescence, higher = more signal.
Test [15] has as its target Follistatin (Homo sapiens) (UniProt P19883). As to the kind of experiment: follistatin binders on small-molecule microarrays, primary screen, biochemical, small-molecule microarray, 635/667 nm fluorescence (AID 1132). To be noted: FST binding, 635 nm fluorescence, higher = more signal.
The target in test [16] is Fibroblast growth factor 2 (Homo sapiens) (UniProt P09038). As to the kind of experiment: FGF2 binders on small-molecule microarrays, primary screen, biochemical, small-molecule microarray, 635/667 nm fluorescence (AID 1133). The note with it: small-molecule microarray binding, FGF2, fluorescence 635/667; higher = more signal.
Test [17] can be described thus: mitochondrial membrane potential change in A549 cells, profiling panel, cell-based, JC-1 fluorescence, basal, 24 h, 100 nL (AID 1138).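 Note: A549 lung adenocarcinoma cells under basal conditions with no added stimulus; test concentration not given here.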 To be noted: higher = more signal.
In test [18] the test system is Lefty1. In words: Lefty1 binders on small-molecule microarrays, primary screen, biochemical, small-molecule microarray, 635/667 nm fluorescence (AID 1139). The note with it: small-molecule microarray binding, fluorescence 635/667; higher = more signal.
Test [19] deals with wheat germ agglutinin (Triticum aestivum), Alexa647-labelled. In words: wheat germ agglutinin binders on compound microarrays, profiling panel, artefact control for SMM control-protein annotation, biochemical, small-molecule microarray, 635/667 nm fluorescence (AID 1140).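 Note: score merges 667 nm feature emission with signal to noise over triplicate slides.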 The note with it: WGA-A647 binding, 635 nm fluorescence, higher = more signal.
For test [20], the target named is Luciferin 4-monooxygenase (Photinus pyralis) (UniProt P08659). In words: firefly luciferase enzyme inhibitors, primary screen, biochemical, luminescence, purified enzyme, 2006 set (AID 1141).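 Note: cell-free assay with purified firefly luciferase at 100 ng per well in PBS; test concentration not given here.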 The note with it: SteadyGlo luminescence, 30 min, higher = more signal, called active from +8 up or from −8 down.

Each structure is given as a SMILES string. Calls of active or inactive are those of the source.

Chain of Concanavalin-A (Canavalia ensiformis) (P02866 whole entry, looked up): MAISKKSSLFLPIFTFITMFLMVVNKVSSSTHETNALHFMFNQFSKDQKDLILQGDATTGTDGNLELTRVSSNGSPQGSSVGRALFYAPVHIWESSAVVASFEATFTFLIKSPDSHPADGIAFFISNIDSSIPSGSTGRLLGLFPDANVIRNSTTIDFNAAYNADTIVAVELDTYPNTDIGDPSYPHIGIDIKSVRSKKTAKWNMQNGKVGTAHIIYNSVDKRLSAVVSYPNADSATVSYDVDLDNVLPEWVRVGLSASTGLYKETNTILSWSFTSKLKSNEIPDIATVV
Chain of Focal adhesion kinase 1 (Homo sapiens) (Q05397 whole entry, looked up): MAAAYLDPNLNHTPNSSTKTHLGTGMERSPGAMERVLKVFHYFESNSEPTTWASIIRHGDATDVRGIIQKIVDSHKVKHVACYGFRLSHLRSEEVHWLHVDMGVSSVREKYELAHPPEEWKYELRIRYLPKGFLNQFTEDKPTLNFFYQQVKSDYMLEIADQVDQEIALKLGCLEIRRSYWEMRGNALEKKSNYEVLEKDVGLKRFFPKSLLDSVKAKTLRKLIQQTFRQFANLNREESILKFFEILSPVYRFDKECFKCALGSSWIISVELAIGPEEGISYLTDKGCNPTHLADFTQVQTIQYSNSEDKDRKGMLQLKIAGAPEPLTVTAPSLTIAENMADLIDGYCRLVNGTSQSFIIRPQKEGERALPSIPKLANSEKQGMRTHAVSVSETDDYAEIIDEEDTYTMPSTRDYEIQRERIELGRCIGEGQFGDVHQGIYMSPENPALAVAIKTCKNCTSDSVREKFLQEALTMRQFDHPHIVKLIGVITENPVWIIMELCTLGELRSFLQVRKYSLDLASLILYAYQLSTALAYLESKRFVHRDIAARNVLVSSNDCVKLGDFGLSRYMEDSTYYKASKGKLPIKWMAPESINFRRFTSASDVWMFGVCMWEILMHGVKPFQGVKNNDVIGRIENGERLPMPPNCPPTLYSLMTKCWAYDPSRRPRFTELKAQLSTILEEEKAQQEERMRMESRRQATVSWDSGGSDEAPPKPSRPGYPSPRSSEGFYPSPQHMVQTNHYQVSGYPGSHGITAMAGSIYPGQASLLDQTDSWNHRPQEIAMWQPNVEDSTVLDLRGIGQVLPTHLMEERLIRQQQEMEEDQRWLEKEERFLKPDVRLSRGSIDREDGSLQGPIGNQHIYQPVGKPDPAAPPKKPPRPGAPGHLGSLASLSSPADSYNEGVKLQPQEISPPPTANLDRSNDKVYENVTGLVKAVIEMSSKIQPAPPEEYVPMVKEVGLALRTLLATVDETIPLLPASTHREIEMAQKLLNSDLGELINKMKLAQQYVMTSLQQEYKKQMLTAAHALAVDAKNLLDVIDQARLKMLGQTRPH
Chain of Fibroblast growth factor 2 (Homo sapiens) (P09038 whole entry, looked up): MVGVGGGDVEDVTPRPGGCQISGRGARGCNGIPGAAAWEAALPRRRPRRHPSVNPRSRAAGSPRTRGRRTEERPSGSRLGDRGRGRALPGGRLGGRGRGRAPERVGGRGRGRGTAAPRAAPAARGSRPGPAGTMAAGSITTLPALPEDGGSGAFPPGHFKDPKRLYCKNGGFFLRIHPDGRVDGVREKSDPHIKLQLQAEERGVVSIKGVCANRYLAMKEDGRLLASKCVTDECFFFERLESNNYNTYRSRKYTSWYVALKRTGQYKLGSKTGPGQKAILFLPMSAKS
Chain of Albumin (Bos taurus) (P02769 whole entry, looked up): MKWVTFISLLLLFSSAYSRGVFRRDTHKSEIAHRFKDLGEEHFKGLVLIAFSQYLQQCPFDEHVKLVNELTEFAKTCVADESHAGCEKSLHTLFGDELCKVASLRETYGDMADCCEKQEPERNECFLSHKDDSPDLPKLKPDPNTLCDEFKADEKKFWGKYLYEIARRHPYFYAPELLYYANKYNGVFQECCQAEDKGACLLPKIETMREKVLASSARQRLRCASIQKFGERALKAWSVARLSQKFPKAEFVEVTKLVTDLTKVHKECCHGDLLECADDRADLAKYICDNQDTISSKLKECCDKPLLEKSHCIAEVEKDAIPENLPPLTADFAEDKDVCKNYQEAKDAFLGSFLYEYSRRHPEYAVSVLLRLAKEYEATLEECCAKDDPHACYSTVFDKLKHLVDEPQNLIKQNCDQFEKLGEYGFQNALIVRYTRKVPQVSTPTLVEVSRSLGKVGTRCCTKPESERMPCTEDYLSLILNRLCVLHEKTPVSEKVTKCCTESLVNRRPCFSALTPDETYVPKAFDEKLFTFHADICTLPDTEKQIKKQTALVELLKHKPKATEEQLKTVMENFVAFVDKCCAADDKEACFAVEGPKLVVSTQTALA
Chain of Follistatin (Homo sapiens) (P19883 whole entry, looked up): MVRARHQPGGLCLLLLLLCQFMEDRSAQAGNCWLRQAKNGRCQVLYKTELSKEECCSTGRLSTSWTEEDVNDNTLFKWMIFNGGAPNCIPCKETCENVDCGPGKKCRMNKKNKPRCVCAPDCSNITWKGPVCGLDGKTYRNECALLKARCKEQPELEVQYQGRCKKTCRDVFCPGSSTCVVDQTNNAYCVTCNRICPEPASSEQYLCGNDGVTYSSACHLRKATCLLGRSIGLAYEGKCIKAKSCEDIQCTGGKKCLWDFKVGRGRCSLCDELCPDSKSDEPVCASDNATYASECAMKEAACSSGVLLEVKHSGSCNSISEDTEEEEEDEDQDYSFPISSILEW
Chain of Luciferin 4-monooxygenase (Photinus pyralis) (P08659 whole entry, looked up): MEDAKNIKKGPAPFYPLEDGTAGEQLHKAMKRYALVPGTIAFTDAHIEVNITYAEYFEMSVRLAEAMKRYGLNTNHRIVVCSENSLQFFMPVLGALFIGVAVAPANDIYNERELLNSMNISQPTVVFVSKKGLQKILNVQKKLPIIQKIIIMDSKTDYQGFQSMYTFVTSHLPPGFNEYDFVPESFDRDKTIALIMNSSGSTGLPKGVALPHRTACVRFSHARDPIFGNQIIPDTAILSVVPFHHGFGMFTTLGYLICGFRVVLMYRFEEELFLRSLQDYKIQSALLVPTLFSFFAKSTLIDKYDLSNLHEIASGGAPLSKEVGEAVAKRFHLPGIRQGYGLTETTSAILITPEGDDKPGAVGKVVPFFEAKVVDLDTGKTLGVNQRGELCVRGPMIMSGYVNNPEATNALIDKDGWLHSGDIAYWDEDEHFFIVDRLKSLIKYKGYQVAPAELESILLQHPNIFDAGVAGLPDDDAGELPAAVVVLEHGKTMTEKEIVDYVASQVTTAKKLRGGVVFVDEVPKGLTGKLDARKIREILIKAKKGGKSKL

Consider `CC(C)N1C(=O)C[C@@](C(=O)NC2CC2)(c2ccc([N+](=O)[O-])cc2)[C@H]1c1ccc(CO)cc1`, for which the composite z-score in test [1] was -1.1; in test [3], -0.339; in [4], -0.14; in [5] it was 0.525; in test [6], 2.95; in test [7] it was 0.965. Also, the composite z-score in test [8] was -0.203; in [9], -1.08; in test [10], -0.0039; in test [11], 1.7; in test [12] it was -0.0823; in [13], 0.403. The composite z-score was -0.793 in test [14]; 0.323 in test [15]; 0.362 in test [16]; -1.11 in [18]; -0.545 in test [19]. In [2], the composite Z-score is -0.239 (inactive). The z-score in [17] was -0.544; in test [20] it was -0.254 (inactive).

Take `COc1cccc(C)c1NC(=O)O[C@H]1[C@H](OC(=O)Nc2ccc3c(c2)OCO3)[C@@H](OC(=O)Nc2ccc3c(c2)OCO3)[C@@H](OC)O[C@@H]1CO`: the composite z-score was 0.48 in test [1]; 0.508 in [3]; -0.0714 in [4]; 0.43 in [5]; 2.53 in test [6]; 1.29 in test [7]. Also, the composite z-score in test [8] stood at 1.29; in test [9], 0.492; in test [10] it was 0.66; in test [11], 0.4; in [12], 1.25; in test [13] it was 1.09. Also, the composite z-score in test [14] was 0.988; in [15], 1.28; in test [16], 0.887; in [18] it was 1.28; in [19] it was 1.15. The composite Z-score in [2] was 0.525 (inactive). In addition, the z-score was -0.588 in [17] and -5.18 (inactive) in test [20].

As for `C=C[C@@H](OC)[C@H](OC(=O)Nc1ccc(OC)cc1)c1ccc(O)c(F)c1`, the composite z-score in test [1] was -0.715; in [3], -0.0581; in [4], -0.2; in test [5] it was 0.268; in test [6] it was 1.93; in test [7], 0.117. In addition, the composite z-score was 0.21 in test [8]; 0.746 in [9]; -0.728 in test [10]; 0.0143 in [11]; -0.0707 in test [12]; 0.0004 in test [13]. The composite z-score is -0.808 in test [14]; 1.2 in [15]; 0.659 in test [16]; 1.35 in [18]; -0.251 in test [19]. Besides, the composite Z-score in [2] is 0.656 (inactive). Further, the z-score in [17] is -0.116; in test [20], -3.89 (inactive).

Regarding `C=CCC(OC(C)=O)[C@@H]1[C@@H](N(Cc2cccc3ccccc23)C(=O)Cc2ccc(OC)cc2)c2cc(OCCCO)ccc2N1C(=O)c1ccc(-c2ccccc2)cc1` (stereo not given in full), the composite z-score was 0.249 in [1]; -0.0647 in test [3]; -0.0895 in [4]; -0.0283 in test [5]; 0.917 in test [6]; 0.181 in [7]. For the same compound, the composite z-score in [8] was -0.189; in [9], 0.0133; in test [10], -0.285; in test [11] it was -0.328; in [12], -0.127; in test [13], 0.0862. In addition, the composite z-score in test [14] is 0.701; in [15] it was 0.662; in test [16], 0.394; in test [18], -0.47; in test [19] it was 0.297. Moreover, the composite Z-score in test [2] was -0.166 (inactive). Further, the z-score is 0.0256 in test [17] and 0.828 (inactive) in test [20].

`CCCC=C(CCC)[C@@H](NC(=O)c1cccs1)c1ccc(C(=O)OC)cc1`: the composite z-score in [1] is -0.0481; in test [3], 1.29; in test [4], 0.728; in [5] it was 0.0222; in test [6], 0.0362; in [7] it was -0.0022. The composite z-score in test [8] was -0.411; in test [9], 0.513; in [10], 0.588; in test [11], 0.196; in test [12], 0.741; in test [13] it was 0.205. Besides, the composite z-score in [14] was 0.686; in test [15], 0.816; in [16] it was 1.13; in test [18], -0.223; in [19] it was -0.119. Besides, in test [2], the composite Z-score was 0.0599 (inactive). In addition, the z-score in test [17] was 0.733; in test [20], 2.23 (inactive).

For `CC(c1ccccc1)C(O)C1C=CC2C(=O)N(C)C(=O)C2N1Nc1ccccc1` (stereo not given), the composite z-score in test [1] was 0.921; in test [3], 0.5; in [4], -0.0067; in test [5], 0.601; in [6], 2.5; in [7], 0.406. In addition, the composite z-score in [8] was 1.31; in [9], -0.826; in [10], 1.21; in test [11], 1.79; in test [12], 1.24; in test [13], 0.322. In addition, the composite z-score was 1.02 in [14]; 0.777 in test [15]; -0.579 in [16]; -0.17 in [18]; 1.21 in test [19]. For the same compound, the composite Z-score in [2] is 0.318 (inactive). Moreover, the z-score in [17] is -0.0184; in [20], 0.206 (inactive).
